Compound activity (PubChem)
TWEAK-Fn14 inh: inhibitors of TWEAK-Fn14 signaling, primary screen, luciferase reporter cells, uHTS | TWEAK-stimulated Fn14 reporter cells, luciferase luminescence, 8 h | inhibition, % at 10 µM | hit rate 2% among 360,000 | AID 1159606, 2016; in the data active = inhibition above about 50%
HSP90 refold inh: HSP90 inhibitors, primary screen, cell lysate, luminescence; inhibition, % at 5.6 µM; Rabbit reticulocyte lysate, luciferase refolding luminescence, 3 h; Heat shock protein HSP 90 (rabbit reticulocyte lysate; luciferase refolding); hit rate 0.91% among 290,000;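 active = inhibition above the screen-wide mean plus 3 SD, computed separately per campaign, cut at about 16% in these data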;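 note: 0% = DMSO wells and 100% = 60 µM geldanamycin wells; inhibitors lower the luminescence because luciferase stays unfolded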
C8 TRAIL sens: viability loss with TRAIL in NB7+C8 cells, primary screen, TRAIL sensitizer project, cell-based, ATPlite luminescence | inhibition (viability loss, TRAIL sensitization), % at 10 µM | hit rate 1% among 360,000;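 active = compounds causing at least 50% loss of cell viability in the single-dose screen, relative to plate controls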
HIF-2a inh: HIF-2a reporter inhibitors, primary screen, luminescence, 786-0 RCC cells. 786-0 RCC cells HIF-2a reporter, luciferase luminescence, overnight. inhibition, % at 18.8 µM. hit rate 0.72% among 360,000;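 active = inhibition of the luminescence signal of 40% or more relative to plate controls, in a single-dose primary screen at 18.75 µM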
TROY signal inh: inhibitors of TROY-driven NF-kB signaling, primary screen, Q293 LMP1-TROYcd cells, NF-kB luciferase, uHTS; AID 1347056, 2019; Q293 LMP1-TROYcd NF-kB luciferase reporter, 4 h; inhibition, % at 10 µM; hit rate 0.98% among 360,000;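 active = compounds whose plate-normalised and pattern-corrected inhibition of the luciferase reporter signal at the single screening dose is 50% or more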
aSyn UTR inh: MLPCN primary screen, SNCA 5' untranslated region; inhibition, % (tested at 7.5 µM); alpha-synuclein 5'UTR reporter, inhibitor activity; AID 1813, 2009; hit rate 0.82% among 300,000; in the data active = inhibition above about 60%;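 note: H4 neuroglioblastoma cells stably carrying SNCA 5'UTR luciferase fusion; 0% = DMSO wells and 100% = positive control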
An asterisk follows results filed as active; · = no result given. Only some compounds are listed: those with a hit (about 3.9% of all), similar ones and a draw of the others.

SMILES	TWEAK-Fn14 inh	HSP90 refold inh	C8 TRAIL sens	HIF-2a inh	TROY signal inh	aSyn UTR inh
O=[N+]([O-])c1ccc(CSc2ccc(S(=O)(=O)N3CCCCCC3)cn2)cc1	6.5	·	0.6	7.1	13.7	·
CN=C1NN=C(c2cc(C)n(-c3ccc(Cl)cc3)c2C)CS1	5.4	4.1	7.1	-120.3	-15.8	-40.5
Nc1[nH]c(N=NC(=O)c2ccccc2O)c2ccccc12	-8.0	-0.8	72.2*	-134.2	-82.2	-150.3
Cc1ccc(NC(=O)C2(C)CCCN2C)cc1C (stereo not drawn)	9.7	·	-9.4	2.2	-9.5	·
O=[N+]([O-])c1ccc(-c2nc(Cl)c3c(n2)CCCC3)o1	-9.0	·	14.8	-38.2	-11.3	·
CC(C)(C)NC(=O)NC(=O)Cn1ccsc1=N	4.1	0.7	-4.4	12.9	-0.9	-5.7
Cc1cc(SCC(=O)N/N=C/c2ccc(O)cc2O)c(C)cc1Br	-6.3	2.5	5.0	8.6	17.1	78.3*
CCC1CCCCN1C(=O)COc1ccc(F)cc1 (stereo not drawn)	-14.4	0.7	-14.7	8.4	-13.8	-3.9
CC1(C)N=C(N)N=C(N)N1c1cccc(CC(=O)Nc2ccccc2)c1	6.6	·	78.0*	-4.8	-10.8	·
O=S(=O)(c1ccc(N=C2NN=C(c3cc(F)ccc3F)CS2)cc1)N1CCOCC1	81.2*	-2.5	26.6	6.7	36.7	·
CCOC(=O)c1c(C)[nH]c(C(=O)OCC(=O)Nc2sccc2C(N)=O)c1C	83.6*	·	55.9*	-27.2	63.9*	-118.6
COc1cc(C(=O)N/N=C/c2cn(Cc3cccc(F)c3)c3ccccc23)ccc1O	-14.9	-3.9	23.6	-6.9	17.9	62.1*
CC1(C)C(/C=C/C=C/C=C/C=C2\N(CCCCS(=O)(=O)O)c3ccc4ccccc4c3C2(C)C)=[N+](CCCCS(=O)(=O)[O-])c2ccc3ccccc3c21	55.2*	·	6.7	5.3	10.0	·
COc1cc(NC(=O)c2cccc3c(-c4cnn(C)c4)coc23)cc(OC)c1OC	43.6	·	26.1	-59.9	16.2	·
Oc1ccc(N=Nc2ccc3c(c2)OCCO3)c2ncccc12	82.5*	8.8	11.4	3.6	59.9*	39.5
CC(C)Cc1nc2oc3c(NCc4cccnc4)ncnc3c2c2c1CCC2	-10.6	0.8	9.8	18.4	10.6	24.8
CC(C)C[C@@H]1NC(=O)[C@H](Cc2ccccc2)N(C)C(=O)[C@H](C)NC(=O)c2ccccc2NC(=O)[C@H](Cc2ccc(O)cc2)N(C)C1=O	25.6	·	24.9	-7.6	-3.3	25.9
CC(C)Cc1ccc(C(C)/C=C2/CCC(CN3CCCCC3)C2=O)cc1 (stereo not drawn)	6.8	·	10.9	-5.6	3.6	·
O=C(NC(c1ccc(Cl)cc1)c1c(O)ccc2ccccc12)c1ccccc1 (stereo not drawn)	65.9*	6.7	32.9	20.0	51.7*	·
C=CCNc1nc(N)c([N+](=O)[O-])c(N2CCCCCC2)n1	23.6	3.3	-10.9	6.8	9.5	69.3*
N#Cc1c(/N=C/c2cccs2)sc2c1CCCCC2	27.6	7.2	54.0*	-111.9	0.5	-186.0
COCCCn1c(C(=O)Nc2ccc3c(c2)OCO3)cc2c(=O)n3cccc(C)c3nc21	-63.6	·	54.1*	-14.0	-14.3	·
CCN(C[C@H]1N[C@@](C)(C(=O)OC)[C@H]2C(=O)N(C)C(=O)[C@@H]12)C(=O)Nc1ccc(Cl)cc1	-1.9	·	0.0	-1.8	-3.9	·
Cc1ccc(-c2csc3ncn(/N=C/N(C)C)c(=O)c23)o1	98.5*	-2.4	4.6	9.7	9.7	11.3
Cc1ccc(-c2ccc3c(c2)O[C@H](CN(C)C(=O)Nc2ccc(C(F)(F)F)cc2)[C@H](C)CN([C@H](C)CO)S3(=O)=O)cc1	16.9	·	-2.3	7.7	7.8	·
SMILES	TWEAK-Fn14 inh	HSP90 refold inh	C8 TRAIL sens	HIF-2a inh	TROY signal inh	aSyn UTR inh
O=C(Nc1ncccc1O)c1ccc2c(c1)OCCO2	-4.7	·	5.2	-210.8	-4.4	-222.2
O=C(Nc1ccccc1)Nc1cccc(C(F)(F)F)c1	-0.1	0.6	-1.9	-187.5	-38.0	-73.1
CCN([C@H](CO)CC(C)C)S(=O)(=O)c1ccccc1	5.9	·	-22.5	-4.4	5.5	·
Cc1ccc(S(=O)(=O)n2c(N)nc3ccccc32)cc1	11.3	-1.6	0.8	18.6	7.8	9.2
CCCn1cnc2cc(NCc3cccc(OC)c3)ccc21	73.1*	-2.9	14.3	-162.4	65.8*	-141.0
COc1ccc(Cl)cc1C(=O)NNC(=O)c1cc2ccccc2o1	-42.0	·	-0.8	-53.0	-7.4	·
Cc1ccc(C(=O)N2[C@@H]3CN(C)C(=O)[C@@]2(Cc2ccccc2)[C@H]2C(=O)N(C)C(=O)[C@@H]32)cc1	-0.2	·	2.4	9.7	-2.5	·
COc1cc(OC)cc(C2=Cc3ccc(OC)cc3C(CC(C)=O)N2c2ccc(C#CC3(O)CCCCC3)cc2)c1 (stereo not drawn)	46.6	·	1.8	9.4	2.4	·
Cc1cccc(NC(=O)CCc2ccc(N3C(N)=NC(N)=NC3(C)C)cc2)c1	-11.2	·	79.8*	20.5	-5.9	·
Cc1ccnc(NC(=O)c2ccc3c(c2)OCO3)c1	55.1*	13.2	77.4*	-88.4	15.3	37.1
COc1cccc2sc3ccc(C#CC4(O)CCCCC4)cc3c(=O)c12	35.4	8.1	54.4*	-277.6	77.2*	-190.8
CC[C@H](C)[C@@H](C(=O)NCCCCCCCCCCC(=O)N1CCN(C(=O)OC(C)(C)C)CC1)n1cc(CCCCCNC(=O)OC(C)(C)C)nn1	96.3*	·	40.1	1.9	44.6	·
O=C(/C(=C/c1ccncc1)n1ccnc1)c1ccc(Cl)cc1Cl	·	0.2	·	·	·	·
COc1cccc(-c2c(-c3ccccc3OC)ncn2Cc2cccc(-c3ccccc3)c2)c1	·	·	-6.2	-23.9	·	·
O=C1c2ccccc2NC(c2ccccc2)N1/N=C/c1ccccc1 (stereo not drawn)	29.0	1.6	54.7*	-78.0	10.1	-18.2
Cn1cccc1-c1cc(C(=O)N/N=C/c2cc(Br)ccc2O)[nH]n1	-20.6	-5.6	17.6	3.2	14.8	70.5*
Nc1ncnc(Sc2ccccc2)c1[N+](=O)[O-]	56.7*	-3.7	0.0	6.1	22.4	-16.2
O=c1[nH][nH]c2c1[C@H](CCc1cccc(Cl)c1)O[C@H](CCc1ccccc1)C2	-0.6	·	-27.6	3.0	8.4	·
CCOC(=O)C(CC)/C(C)=N\NC(=O)c1ccccc1O (stereo not drawn)	1.8	1.2	38.0	-61.9	-51.1	93.5*
O=C(Nc1ncc(Cc2ccccc2)s1)c1cccs1	47.3	12.8	51.4*	-144.4	15.4	21.1
O=C1OCCC1Sc1nnc(-c2ccccc2)o1 (stereo not drawn)	-8.7	1.2	8.7	18.2	-24.4	13.0
CCOC(=O)c1ccccc1NC(=O)C1CCN(c2ncnc3sc(C)c(C)c23)CC1	-22.2	·	10.2	-0.3	1.3	6.7
